# From PMC4336329 (PLoS ONE, 2015)
# The whole screen tested about 310,000 compounds, of which about 14,000 (4.5%) showed an effect of 50% or more. Effects have a minus sign here. The full list was thinned out, with strong results kept by preference.
# Target: human ether-à-go-go-related gene (hERG) potassium channel (human, UniProt Q12809)
# Experiment: primary screen, population patch clamp on CHO cells stably expressing hERG; higher = less effect of the substance
# 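Further: peak tail current of the secondary pulse compared with the same well before compound.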
# Chain of human ether-à-go-go-related gene (hERG) potassium channel (Q12809 whole entry, looked up): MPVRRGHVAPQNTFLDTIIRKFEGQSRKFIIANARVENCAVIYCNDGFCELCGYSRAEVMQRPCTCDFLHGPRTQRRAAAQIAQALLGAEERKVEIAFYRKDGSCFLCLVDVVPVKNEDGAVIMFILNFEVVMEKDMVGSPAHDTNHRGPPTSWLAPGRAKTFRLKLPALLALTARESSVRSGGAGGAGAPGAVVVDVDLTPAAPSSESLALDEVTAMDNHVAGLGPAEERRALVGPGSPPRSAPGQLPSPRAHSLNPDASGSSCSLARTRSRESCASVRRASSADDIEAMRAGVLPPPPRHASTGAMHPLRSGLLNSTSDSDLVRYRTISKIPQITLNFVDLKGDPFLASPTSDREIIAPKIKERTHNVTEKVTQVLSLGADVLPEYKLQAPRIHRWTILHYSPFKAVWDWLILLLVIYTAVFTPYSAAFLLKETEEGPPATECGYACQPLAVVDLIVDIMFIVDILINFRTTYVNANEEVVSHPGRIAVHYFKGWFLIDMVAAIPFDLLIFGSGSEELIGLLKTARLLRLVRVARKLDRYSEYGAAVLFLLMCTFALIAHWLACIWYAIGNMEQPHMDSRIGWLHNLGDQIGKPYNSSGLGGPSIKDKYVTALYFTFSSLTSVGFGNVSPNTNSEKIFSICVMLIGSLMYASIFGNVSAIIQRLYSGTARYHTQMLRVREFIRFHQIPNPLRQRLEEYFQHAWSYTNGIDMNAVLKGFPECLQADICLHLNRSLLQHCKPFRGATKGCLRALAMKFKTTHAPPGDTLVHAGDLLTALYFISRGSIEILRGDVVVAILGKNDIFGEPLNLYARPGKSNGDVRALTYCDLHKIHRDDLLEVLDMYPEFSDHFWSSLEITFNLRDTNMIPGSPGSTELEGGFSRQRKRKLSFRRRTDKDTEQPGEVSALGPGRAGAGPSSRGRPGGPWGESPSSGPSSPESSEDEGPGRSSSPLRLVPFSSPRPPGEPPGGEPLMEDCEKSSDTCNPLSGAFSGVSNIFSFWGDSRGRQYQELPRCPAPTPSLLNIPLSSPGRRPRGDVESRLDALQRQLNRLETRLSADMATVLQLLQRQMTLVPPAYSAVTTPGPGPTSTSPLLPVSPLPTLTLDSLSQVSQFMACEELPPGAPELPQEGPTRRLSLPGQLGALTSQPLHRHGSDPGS
row,Structure (SMILES),"hERG current change (%, negative = inhibition) at 10uM [%]"
1,CN(Cc1ccc(OC(F)F)cc1)C(=O)c1ccc2c(=O)n3c(nc2c1)CCC3,-33.3
2,COc1ccc(CCNC(=O)CS(=O)Cc2nc(-c3ccccc3F)oc2C)cc1OC (stereo not shown),13
3,CCOC(=O)CNC(=O)CSc1nc2cccnc2n1CC,-7.04
4,C[n+]1c2n(c3ccccc31)N=C(c1cc(C(C)(C)C)c(O)c(C(C)(C)C)c1)CS2.[Br-],-77.6
5,CCCCc1nc(N2CCN(C(=O)c3ccco3)CC2)c(C#N)c2c1CCCC2,-5.71
6,COc1ccc(/C=C(\NC(=O)c2ccco2)C(=O)NCCc2nc3ccccc3[nH]2)cc1,-42.6
7,COc1cc(CNCCSc2nnnn2C)cc(Br)c1OCc1ccccc1.Cl,-56.3
8,COc1ccc(CNC(=O)CCn2ccc3cc(S(=O)(=O)N4CCCC4)ccc32)cc1,-12.4
9,COc1ccc(OCCCNCCc2ccccc2)cc1.O=C(O)C(=O)O,-57
10,Cc1cc(C)cc(NC(=S)NCCN(C2CCCCC2)C2CCCC2)c1,-69.6
11,Cc1nn(Cc2nnc(SCC(=O)Nc3cccc(C(F)(F)F)c3)n2C)c(C)c1[N+](=O)[O-],-57.7
12,CC(=O)C[C@@H](O)CC(=O)[C@H]1OC(=O)CCCCCCc2ccccc21,-2.65
13,CCOc1cc(S(=O)(=O)NCC2CCCO2)ccc1F (stereo not shown),13.8
14,C/C(=N\Nc1ccc(Cl)c(C(=O)O)c1)c1ccccn1,5.73
15,CCN(Cc1ccccc1)C(=O)CSc1n[nH]c(N)n1,33.6
16,Cc1cc(C)c(OCCCNC2CCCC2)c(Br)c1.O=C(O)C(=O)O,-34.5
17,Cc1ccc(-n2cc(CN3CCCN(C=O)CC3)c(-c3ccc(F)cc3)n2)cc1,-18.7
18,OCC1(Cc2ccccc2)CCCN(Cc2cnn(-c3ccccc3)c2)C1 (stereo not shown),-59.4
19,O=C(NNC1CC(=O)N(c2ccc3c(c2)OCCO3)C1=O)c1ccc(Cl)cc1 (stereo not shown),10.1
20,CN1CCN(C(=O)Nc2cccc(-c3ccccc3)c2)CC1,-3.63
21,CN(Cc1cc2ccccc2[nH]c1=O)C(=O)COc1ccccc1,-8.32
22,CCOc1ccc(C2=Nn3cnnc3SC2)cc1,-14.8
23,CN(CCc1ccccc1)C1CCCN(S(=O)(=O)N(C)C)C1 (stereo not shown),-15.7
24,CN(C)CCCOc1ccc2c(c1)Sc1ccccc1CC2=O.Cl,-74.3
25,CC(C)Nc1ccc(Cl)cc1[N+](=O)[O-],14.3

row,Structure (SMILES),"hERG current change (%, negative = inhibition) at 10uM [%]"
1,COc1ccccc1C(=O)NC(CCSC)C(=O)N1CCN(C/C=C/c2ccccc2)CC1 (stereo not shown),-109
2,Cn1cccc1Cc1nnc(SCC(=O)NCCc2ccccc2)n1-c1ccc(F)cc1,-21.6
3,Cc1nonc1C1CCCN1Cc1cn[nH]c1-c1ccc2c(c1)OCO2 (stereo not shown),-25.6
4,C/C(CC(=O)Nc1ccc2c(c1)OCCO2)=N\NC(=O)Cc1ccc(Cl)cc1,11.2
5,COc1ccc(/C=N\NC(=O)COc2ccccc2Cl)cc1Cn1nc(C)cc1C,8.15
6,CC(C)CCn1c(=O)c2ccccc2n2c(CN(C)Cc3ccccc3)nnc12,-80.7
7,Fc1cc(Br)ccc1NC(=S)Nc1cccnc1,0.43
8,CCOc1ccc(S(=O)(=O)NCCc2cn3ccccc3n2)cc1,-11
9,COc1ccc(C(=O)Nc2cc(C)on2)cc1OC,10
10,O=C(N/N=C/c1ccc(-c2ccccc2[N+](=O)[O-])o1)c1cncc(Br)c1,-6.97
11,CCOC(=O)c1ccc(CNC(=O)CSc2nnc(-c3ccncc3)o2)cc1,-1.31
12,CC1CN(C(=O)CCNC(=O)c2ccc(Br)cc2)CC(C)O1 (stereo not shown),-4.12
13,CC(=O)c1ccc(S(=O)(=O)N2CCC(c3nc4ccccc4[nH]3)CC2)cc1,-54.3
14,CCOC(=O)[C@H]1[C@H]2COc3ccc(Cl)cc3[C@@H]2N2C(=O)c3cc(Cl)ccc3NC(=O)[C@@]12C,3.59
15,CC(=O)OC1CC(c2cc(C(C)(C)C)c(O)c(C(C)(C)C)c2)=NO1 (stereo not shown),0.755
16,CCN1CCN(C(=O)c2ccc(CSc3ccc(C)cc3)cc2)CC1,-63.6
17,CCc1ccc(N(CC(=O)NC(C)C)C(=O)CCC(=O)Nc2nccs2)cc1,13.4
18,O=C(C1CCC(CNS(=O)(=O)c2ccccc2)CC1)N1CCCCC1 (stereo not shown),-1.89
19,CCCCCC#CCN1CCN(C23CC4CC(CC(C4)C2)C3)CC1,-58.6
20,CCCCCn1c(C)c2c(OCC)cccc(=O)c2c1C,-69
21,Cc1cccc(NC(=O)N2CCC(C(=O)c3ccc(F)cc3)CC2)c1,-40.6
22,CCOC(=O)C1CCN(C(=O)c2ccc(Cl)c(S(=O)(=O)N3CCOCC3)c2)CC1,-32.4
23,Cc1cc(Nc2ccc3c(c2)OCCO3)n2ncnc2n1,-42.7
24,CCCNC(=S)N1CCN(c2nc(-c3ccc(C)cc3)cs2)CC1,5.6
25,Cc1cccc(-c2nnc(SCc3ccc(C#N)cc3)n2Cc2ccco2)c1,-89

row,Structure (SMILES),"hERG current change (%, negative = inhibition) at 10uM [%]"
1,O=S(=O)(c1cccs1)N1CCN(c2ccnc3cc(Cl)ccc23)CC1,-68.4
2,COc1ccc(CNc2nc3nc(C)c(Cl)c(C)n3n2)cc1,2.05
3,Fc1ccccc1N1CCN(Cc2ccc3c(c2)OCO3)CC1,-26.8
4,CCOC(=O)CSC1=NC(=O)/C(=C\c2ccc(OC(C)=O)cc2)S1,13.1
5,Cc1sc2ccccc2[n+]1CC(=O)c1ccccc1.[Br-],18.7
6,O=c1c(Cc2ccccc2)c(O)ccn1C1CCCCCCC1,10.1
7,CCOc1ccc(-c2cnc(NCc3cccc4ccccc34)n2CCOC)cc1.O=C(O)C(=O)O,-58.8
8,Cc1cc(C)nc(/N=C(\N)Nc2ccc(S(=O)(=O)Nc3nc(C)cc(C)n3)cc2)n1.Cl,38
9,COc1ccc(/C=N/Nc2ncnc3sc(C)c(C)c23)cc1,-8.19
10,O=C(O)c1ccc(/C=N/NC(=O)c2ccc3c(c2)OCCO3)cc1,16.1
11,CCN(CC)S(=O)(=O)c1ccc2c(c1)CC(C(=O)N1CCCC1)N2C(C)=O (stereo not shown),1.51
12,O=C1Nc2ccc(F)cc2C12Nc1ccccc1-c1nnc(SCc3ccccc3)nc1O2 (stereo not shown),-13.2
13,C#CCOCCOCCOCCNc1nc(N2CCOCC2)nc(N2CCN(C(=O)[C@H](Cc3cc4ccccc4[nH]3)n3cc([C@@H](N)C(C)CC)nn3)CC2)n1.Cl (stereo partly shown),9.81
14,Cc1ccc(S(=O)(=O)/C(C#N)=C/c2c(N3CCN(C)CC3)nc3c(C)cccn3c2=O)cc1,-67.5
15,CCC(=O)Nc1ccc2c(c1)nc(CCN1CCCCC1)n2C,7.26
16,CN(C)CC1CCCCC1OC(=O)c1ccc(S(=O)(=O)N(C)c2ccccc2)cc1 (stereo not shown),17.8
17,CCC(C)NC(=O)CCn1ccc2cc(S(=O)(=O)N3CCCC3)ccc21 (stereo not shown),12.3
18,CCCOc1ccc(NC(=O)CC2C(=O)OCC3CCCCN32)cc1 (stereo not shown),-4.12
19,Cc1cc(S(=O)(=O)N2CCCC2)ccc1OCC(=O)NCc1ccccc1,-11.8
20,CCc1nnc(NS(=O)(=O)c2ccc(N3C(=O)C4CC=C(Cl)CC4C3=O)cc2)s1 (stereo not shown),4.84
21,CC12COC3(C(=O)Nc4ccc(F)cc4)CC1CCC32C (stereo not shown),-18
22,CSc1nnc(-c2ccc(S(=O)(=O)N3CCOCC3)cc2)n1C,-25
23,COc1ccc(C(=O)CSc2ccc3nnc(-c4cccnc4)n3n2)cc1,-70.3
24,O=C1C2C3C=CC(C3)C2C(=O)N1c1ccc(N2CCN(c3ccccn3)CC2)c([N+](=O)[O-])c1 (stereo not shown),-18.6
25,COc1cccc(C2CC(c3ccccc3Cl)n3nc(N)nc3N2)c1 (stereo not shown),-9.01

row,Structure (SMILES),"hERG current change (%, negative = inhibition) at 10uM [%]"
1,C=CCn1cc(C(=O)NCc2ccc(Cl)cc2)c(=O)c2cc(S(=O)(=O)N(CC)CC)ccc21,-22.5
2,Cc1ccc(C(=O)c2c3ccc(C(F)(F)F)cc3[n+]([O-])n2CCCC(N)=O)cc1,-62.9
3,CC1CC(C)CN(CCC(=O)Nc2ccc3c(c2)CCC3)C1.Cl (stereo not shown),-43.6
4,CCN(CC)Cc1c(C(=O)N2CCc3ccccc3C2)nc2ccc(Cl)cn12,-13.1
5,CNC(=S)N/N=C/c1cn(Cc2ccc(F)cc2)c2ccccc12,-4.59
6,COc1ccc2cc(CN(Cc3ccco3)Cc3nnnn3C3CCCCC3)c(=O)[nH]c2c1,-19.4
7,OCCOCCn1c(CCNc2nc(-c3ccc(Cl)cc3)cs2)nc2cc(Cl)c(Cl)cc21,3.83
8,CCN(CCCNC(=O)Cn1ncc2c([nH]c3ccc(C)cc32)c1=O)c1ccccc1,19
9,CCc1n[nH]c(=S)n1/N=C/c1ccc(NC(C)=O)cc1,13
10,NC(=O)NCCCC(=O)OCC(=O)c1ccc2ccccc2c1,13.4
11,COc1cc(C(=O)NCC(=O)OCCN2C(=O)c3ccccc3C2=O)cc(OC)c1OC,4.2
12,CNCC(=O)N1CCN(c2ncc(C(F)(F)F)cc2Cl)CC1.Cl,-22.3
13,N#Cc1cccc(C(=O)Nc2cccc(S(=O)(=O)N3CCCC3)c2)c1,2.83
14,CC(=O)N(CC(=O)O)c1ccccc1C(=O)O,12
15,CC(=O)Cn1ncc(N2CCOCC2)c(Cl)c1=O,4.26
16,CCOc1ccc(NC(=O)CN2CCN(CC(=O)Nc3ccc4c(c3)OCO4)CC2)cc1,-76.1
17,O=C(Nc1cccnc1)c1cc(S(=O)(=O)N2CCOCC2)ccc1Br,-35.8
18,CCOc1cc2c(cc1OCC)-n1cccc1C(c1ccccc1OC)NC2.Cl (stereo not shown),-7.52
19,CCOC(=O)c1nn(-c2cccc(C)c2)c2nnc(Cc3ccc(C)cc3)c(=O)n12,-16.1
20,O=C(Nc1nnc(SCc2ccccc2Cl)s1)c1cccc([N+](=O)[O-])c1,-3.26
21,O=C(N/N=C/c1c(O)n(C2CC2)c(=S)[nH]c1=O)c1ccccc1O,2.57
22,CN1C(=O)C(=Cc2ccc(-c3cccc(Cl)c3)o2)C(=O)N(C)C1=O,10.2
